Screening results: PubChem BioAssay, several laboratories
An excerpt weighted towards active compounds, which were near 0.95% of everything screened.
Sa ugtP lethal: growth inhibition of S. aureus ugtP deletion strain. S. aureus RN4220 ugtP deletion, OD600 growth, 16 h. growth inhibition, % (concentration not given with the values). 330,000 compounds, 0.54% hits. AID 1259309; in the data active = growth inhibition above about 68%;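 also: plate controls were untreated wells for no effect and antibiotic for full effect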
BJeLR viability: kills HRASV12-expressing BJeLR cells; BJeLR (HRASV12) viability, CellTiter-Glo ATP luminescence, 48 h; AID 1554; 300,000 compounds, 0.17% hits; inhibition, % (concentration not given with the values); in the data active = inhibition above about 50%
PrPC surface inh: cell surface PrPC inhibition, primary TR-FRET screen; P04156; TR-FRET read-out; inhibition, % at 13.8 µM; 370,000 compounds, 0.43% hits; AID 720596; in the data active = inhibition above about 24%; also: 0% = median of the test wells and 100% = reference compound wells
Sa RN4220 lethal: kills Staphylococcus aureus RN4220; S. aureus RN4220 growth, OD600, 16 h; inhibition, % (no concentration beside the values); 330,000 compounds, 0.33% hits; AID 1259311; in the data active = inhibition above about 85%;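 also: plate controls were untreated cells for no effect and reference antibiotic for full effect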
PrPC TRFRET cf: cell surface PrPC inhibition, TR-FRET confirmation; shares compounds with PrPC surface inh; cell surface PrPC level; inhibition, % at 13.8 µM; 1,500 compounds, 65% hits; AID 743200; in the data active = inhibition above about 25%
LD9 cytotox: counter-screen for PrPc inhibitors: cytotoxicity in LD9 cells; inhibition, % at 13.8 µM; luminescence viability; 1,500 compounds, 29% hits; shares compounds with PrPC surface inh; in the data active = inhibition above about 9.5%
The depositor's hits bear a star.

What do the screens show for `CSc1ccc(CCNC(=O)c2ccc(CS(=O)Cc3ccc(Cl)cc3)o2)cc1` (configuration not stated)?
Sa ugtP lethal: 52.8; BJeLR viability: 8.1; PrPC surface inh: 9.7; Sa RN4220 lethal: -1.5

Results for N#CC1c2ccccc2-n2nncc2CN1Cc1cc(Cl)cc(Cl)c1 (configuration not stated) ?
PrPC surface inh: 68.3*; PrPC TRFRET cf: 90.6*; LD9 cytotox: 98.0*

How did O=[N+]([O-])c1cccc(OC[C@@H](O)CN2CCC(C(O)(c3ccccc3)c3ccccc3)CC2)c1 do in these assays?
PrPC surface inh: -4.2

How did CSc1ccc(C=Nn2c(C3CCCCC3)n[nH]c2=S)cc1 do in these assays?
Sa ugtP lethal: 0.0; Sa RN4220 lethal: 0.5

How did COCCCNC(=O)C[C@H]1C[C@@]2(C(=O)OC)C(=C[C@H](COCc3ccccc3)O[C@@H]2C)N(Cc2ccccc2)C1=O do in these assays?
PrPC surface inh: 6.0

Results for COc1ccc(NC(=O)c2cccc(Oc3ccccc3)c2)cn1 ?
Sa ugtP lethal: 10.1; BJeLR viability: 10.3; PrPC surface inh: 26.0*; Sa RN4220 lethal: -4.1; PrPC TRFRET cf: 10.0; LD9 cytotox: 0.9

Results for O=C(Nc1ccc(N2CCOCC2)cc1)c1cc2c(s1)CCCCC2 ?
Sa ugtP lethal: 1.7; BJeLR viability: 2.1; PrPC surface inh: 25.0*; Sa RN4220 lethal: 9.8; PrPC TRFRET cf: 12.4; LD9 cytotox: 11.9*

Results for CC(=N/N=C1/NC(=O)C(CC(=O)Nc2ccc(Cl)cc2)S1)c1ccco1 (configuration not stated) ?
Sa ugtP lethal: 5.7; Sa RN4220 lethal: 8.9

What do the screens show for `CCC(C)n1c(SCC(=O)C(C#N)=C(C)N)nc2ccccc2c1=O` (configuration not stated)?
Sa ugtP lethal: 2.4; Sa RN4220 lethal: 4.3

What do the screens show for `COc1cc(-c2nc3ccc(C)cn3c2NCc2ccccc2)ccc1SC1CCCCC1`?
Sa ugtP lethal: 5.7; BJeLR viability: 1.0; PrPC surface inh: 25.4*; Sa RN4220 lethal: 13.0; PrPC TRFRET cf: 14.5; LD9 cytotox: 11.3*

How did O=C(Nc1ccc(OC(F)F)c(Cl)c1)Nc1ccc2c(c1)OCO2 do in these assays?
Sa ugtP lethal: -41.2; BJeLR viability: -11.7; PrPC surface inh: 28.9*; Sa RN4220 lethal: -4.4; PrPC TRFRET cf: 21.7; LD9 cytotox: 2.9

How did CCCCNC(=O)CSc1nc(CCC)nc2ccccc12 do in these assays?
Sa ugtP lethal: -5.9; BJeLR viability: 8.2; PrPC surface inh: 46.0*; Sa RN4220 lethal: 0.9; PrPC TRFRET cf: 59.1*; LD9 cytotox: -6.4

What do the screens show for `Cc1cc(-c2cccc(Br)c2)c(C#N)c(N)n1`?
Sa ugtP lethal: 4.4; PrPC surface inh: 43.5*; Sa RN4220 lethal: 1.3; PrPC TRFRET cf: 42.5*; LD9 cytotox: 1.4

How did S=C(NCCc1ccccc1)NN=Cc1ccc(Cl)cc1 do in these assays?
Sa ugtP lethal: -24.7; Sa RN4220 lethal: 5.4

Results for O=C(NN=CC=Cc1ccccc1)c1ccncc1 ?
Sa ugtP lethal: 6.4; Sa RN4220 lethal: 0.0

Results for COc1ccc(OC)c(C2NC(=O)N(C)C(C)=C2C(=O)OCc2ccccc2)c1 (configuration not stated) ?
Sa ugtP lethal: 6.1; BJeLR viability: -5.7; PrPC surface inh: 68.4*; Sa RN4220 lethal: 8.4; PrPC TRFRET cf: 79.2*; LD9 cytotox: -4.4

What do the screens show for `CCOc1ccc(NC(=O)C2CCCN(S(=O)(=O)c3ccc4c(c3)C(C)(C)C(=O)N4C)C2)cc1` (configuration not stated)?
PrPC surface inh: 39.2*; PrPC TRFRET cf: 32.7*; LD9 cytotox: -4.2

What do the screens show for `CC(=NOC(=O)c1ccccc1)c1cc(-c2ccc(Cl)cc2)no1`?
Sa ugtP lethal: 4.8; Sa RN4220 lethal: 0.2

How did Cc1ccc(CNC(=O)c2ccc(S(=O)(=O)N3CCCCCC3)cc2)cc1 do in these assays?
PrPC surface inh: 8.4

What do the screens show for `Cc1ccc(S(=O)(=O)N=c2scc(C)n2C)cc1`?
Sa ugtP lethal: 4.3; Sa RN4220 lethal: 4.5

Results for CCC(=O)N1CCN(c2ccc(NC(=O)c3cc4ccccc4o3)cc2Cl)CC1 ?
Sa ugtP lethal: -5.8; BJeLR viability: 1.5; PrPC surface inh: 31.9*; Sa RN4220 lethal: -3.4

How did CCCNC(=O)CSc1nc(COc2ccccc2)nc2ccccc12 do in these assays?
Sa ugtP lethal: 9.4; BJeLR viability: -3.4; PrPC surface inh: 29.2*; Sa RN4220 lethal: 7.2; PrPC TRFRET cf: 40.7*; LD9 cytotox: -3.3

What do the screens show for `COC(=O)CSc1nc(COc2ccccc2)nc2ccccc12`?
Sa ugtP lethal: 2.5; BJeLR viability: -5.8; PrPC surface inh: 49.0*; Sa RN4220 lethal: 5.7; PrPC TRFRET cf: 65.9*; LD9 cytotox: -6.4

Results for CNC(=S)N=CNOCc1ccc(Cl)cc1Cl ?
Sa ugtP lethal: -48.3; Sa RN4220 lethal: -3.7

How did CCOc1ccccc1NC(=O)Nc1ccc(Cl)cc1 do in these assays?
Sa ugtP lethal: -14.8; BJeLR viability: 1.3; PrPC surface inh: 25.9*; Sa RN4220 lethal: -7.3; PrPC TRFRET cf: 12.7; LD9 cytotox: -0.1

What do the screens show for `O=C(Nc1cc(S(=O)(=O)N2CCOCC2)ccc1N1CCCC1)c1cc2c(s1)CCCC2`?
PrPC surface inh: 52.1*; PrPC TRFRET cf: 74.7*; LD9 cytotox: -5.1

How did CC(C)(C)C(=O)c1cnc(Nc2ccccc2Cl)s1 do in these assays?
Sa ugtP lethal: -3.9; BJeLR viability: -2.2; PrPC surface inh: 27.7*; Sa RN4220 lethal: 11.0; PrPC TRFRET cf: 36.1*; LD9 cytotox: 1.4

How did COC(=O)NN=C(C)/C=C/c1ccco1 do in these assays?
Sa ugtP lethal: 11.3; Sa RN4220 lethal: 1.3

Results for CCOC(=O)CSc1nc(-c2ccccc2)nc2ccccc12 ?
Sa ugtP lethal: 45.1; BJeLR viability: -10.9; PrPC surface inh: 105.1*; Sa RN4220 lethal: 0.4; PrPC TRFRET cf: 115.9*; LD9 cytotox: 3.1

What do the screens show for `Cc1ccc(NS(=O)(=O)c2cccc3cccnc23)c(Cl)c1`?
Sa ugtP lethal: 3.0; BJeLR viability: -6.7; PrPC surface inh: 5.3; Sa RN4220 lethal: -0.8

Results for CC1=C2NC(N)=[N+](CC3CC3)C(Cc3ccccc3)[C@@H]2n2c(=O)n(-c3ccccc3)c(=O)n2C1 (some centres not stated) ?
PrPC surface inh: -4.1

How did COC1=CC(=O)C(O)=C(CCCCCCC/C=C/CCCCCCCC2=C(O)C(=O)C=C(OC)C2=O)C1=O do in these assays?
BJeLR viability: 2.8

How did Cc1ccnc(NC(=O)Cc2ccc(-c3ccccc3)cc2)c1 do in these assays?
Sa ugtP lethal: -2.6; BJeLR viability: 9.7; PrPC surface inh: 34.8*; Sa RN4220 lethal: 1.6; PrPC TRFRET cf: 40.9*; LD9 cytotox: 7.6

What do the screens show for `Cc1cc2cc(CNC(=O)c3ccc(S(=O)(=O)N4CCCCC4)cc3)ccc2[nH]1`?
Sa ugtP lethal: -7.2; BJeLR viability: -10.2; PrPC surface inh: 28.9*; Sa RN4220 lethal: -8.5; PrPC TRFRET cf: 12.1; LD9 cytotox: -4.6

Results for CC(=O)N1c2ccc(S(=O)(=O)N3CCCC(C(=O)Nc4ccc(F)cc4)C3)cc2CC1C (configuration not stated) ?
Sa ugtP lethal: 6.8; BJeLR viability: 13.6; PrPC surface inh: 34.8*; Sa RN4220 lethal: -1.6; PrPC TRFRET cf: 38.9*; LD9 cytotox: 15.5*
